Screening data deposited in PubChem by National Center for Advancing Translational Sciences (NCATS).
The list is not random: actives were taken first. Their share in the collection is about 7.2%.
HEK293 cAMP ctrl: parental HEK293 cAMP activation (counter-screen); parental HEK293 CNG cAMP sensor, membrane potential fluorescence; Potency, µM (doses to about 57.1 µM), without a hit: top-dose activation, hits mostly activators; 73,000 compounds, 2.5% hits; AID 938; also: potency is read from the fitted curve at half-maximal effect; % of control where 0% means no effect; nearly all actives have a fitted effect of over 55% in size
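Parental HEK 293 cells stably expressing a cAMP-gated CNG channel were loaded with membrane potential dye containing 100 uM RO 20-1724 for 60 min. Compound added for 30 min; depolarization read as fluorescence intensity at 590 nm.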
ERK AVP block: blocks ERK signaling stimulated by vasopressin. Potency, µM (doses to about 57.5 µM), for inactives: at the highest dose activity, negative = inhibition, usual class: inhibitors. 72,000 compounds, 0.99% hits. HEK293-V1b, vasopressin-stimulated pERK AlphaScreen. AID 995; also: potency is read from the fitted curve at half-maximal effect; % is scaled to controls: 0 for no effect and ±100 for the full control effect; nearly all actives have a fitted effect of over 55% in size
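HEK293 cells stably expressing V1b receptor, seeded overnight in 1% FBS, were treated with compounds for 30 min at 37C, then stimulated 5 min with 25 nM vasopressin; phospho-ERK read by AlphaScreen SureFire after lysis.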
TSHR ag: activates the human thyroid stimulating hormone receptor; Potency, µM (doses to about 57.1 µM), inactives show at the top dose activation, usual class: activators; 73,000 compounds, 0.48% hits; HEK293-CNG-TSHR cells (CNG channel as cAMP sensor), membrane potential dye, cAMP; P16473; AID 926; active = well fitted activation curve with a large enough effect in the main read-out, with a control signal flat, not every such curve was filed as active; inconclusive = small, poorly fitted or top-dose-only effect, or a change in a side signal; inactive = no such curve, though single readings can be large or run the other way; % of control where 0% means no effect;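 also: the control signal comes from parental cells without the receptor; potency is read from the fitted curve at half-maximal effect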
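HEK 293 cells stably expressing TSHR and a cAMP-gated CNG channel; parental CNG-only cells as counterscreen. Cells preloaded 60 min with membrane potential dye plus 100 uM RO 20-1724, then compound 30 min; fluorescence read at 590 nm.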
Bst PK mod: modulators of Bacillus stearothermophilus pyruvate kinase | purified pyruvate kinase, luminescence ATP production; ribose 5-phosphate activator present at AC10 | Potency, µM | 51,000 compounds, 1.2% hits | AID 361; in the data active = potency below about 11 µM; inconclusive = mostly about 12 µM to 25 µM;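 the screen sought inhibitors and activators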;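 also: potency is read from the fitted curve at half-maximal effect; scaled between full activation by ribose 5 phosphate and full inhibition by luteolin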
Luciferase inh: inhibitors of firefly luciferase. purified firefly luciferase, luminescence, 8 min. 72,000 compounds, 2.2% hits. Potency, µM (highest dose often 57.1 µM), for the others: top-dose activity change, negative = inhibition, usual class: inhibitors; also: potency is read from the fitted curve at half-maximal effect; % is scaled to controls: 0 for no effect and ±100 for the full control effect; nearly all actives have a fitted effect of over 40% in size
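Compounds were tested as concentration series (qHTS) against purified P. pyralis luciferase with luciferin and 10 uM ATP in 50 mM imidazole pH 7.2, 50 mM KCl, 7 mM MgCl2, 0.01% Tween 20, 0.05% BSA. Luminescence was read after 8 min at ambient temperature.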
Tau filament bind: binds recombinant human tau filaments. P10636. 71,000 compounds, 2% hits. Potency, µM (highest dose often 57.1 µM), for inactives: top-dose activity change, negative = inhibition. recombinant tau filaments, thioflavin S fluorescence, 15 h; filaments grown with octadecylsulfate alongside compound. AID 596;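 also: potency is read from the fitted curve at half-maximal effect; % is scaled to controls: 0 for no effect and ±100 for the full control effect; actives lower thioflavin S fluorescence by blocking filaments or displacing dye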
Target sequence (P10636 whole entry, looked up): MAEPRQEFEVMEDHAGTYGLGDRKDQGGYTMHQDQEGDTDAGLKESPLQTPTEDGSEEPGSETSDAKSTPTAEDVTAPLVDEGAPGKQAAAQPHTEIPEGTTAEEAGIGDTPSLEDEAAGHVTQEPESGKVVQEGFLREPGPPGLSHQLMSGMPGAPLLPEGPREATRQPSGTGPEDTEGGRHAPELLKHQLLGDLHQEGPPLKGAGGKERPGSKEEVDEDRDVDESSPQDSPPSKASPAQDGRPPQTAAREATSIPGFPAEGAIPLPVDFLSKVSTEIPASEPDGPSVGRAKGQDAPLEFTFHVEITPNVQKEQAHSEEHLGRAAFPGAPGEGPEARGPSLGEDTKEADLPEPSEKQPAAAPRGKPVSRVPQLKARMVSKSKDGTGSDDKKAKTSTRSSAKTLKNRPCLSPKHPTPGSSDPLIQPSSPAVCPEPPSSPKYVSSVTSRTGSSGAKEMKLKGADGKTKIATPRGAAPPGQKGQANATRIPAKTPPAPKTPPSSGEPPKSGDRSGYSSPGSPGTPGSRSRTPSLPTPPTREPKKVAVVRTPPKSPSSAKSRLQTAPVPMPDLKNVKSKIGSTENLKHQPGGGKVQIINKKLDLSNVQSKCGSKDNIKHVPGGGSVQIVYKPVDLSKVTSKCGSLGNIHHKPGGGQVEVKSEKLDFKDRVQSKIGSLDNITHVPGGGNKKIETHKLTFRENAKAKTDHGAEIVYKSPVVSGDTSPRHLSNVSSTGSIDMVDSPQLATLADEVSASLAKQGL
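Read-out: ThS fluorescence, 450 nm excitation/510 nm emission; lower signal marks blocked filament formation or displaced dye. Tau at 1 uM with 30 uM ODS, 10 uM ThS, 5 mM DTT, 100 mM NaCl, 10 mM HEPES pH 7.4; 15 h, 37 C.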
tau ThS displ: displaces Thioflavin S from human tau filaments; shares compounds with Tau filament bind; recombinant tau filaments, Thioflavin S fluorescence displacement; Potency, µM; 60 compounds, 40% hits; AID 911; calls by dose curve
aSyn ThS displ: compounds binding human alpha-synuclein fibrils, displacing Thioflavin S; shares compounds with Tau filament bind; AID 937; 60 compounds, 40% hits; Potency, µM; recombinant alpha-synuclein fibrils, ThS fluorescence displacement; calls by dose curve
Abeta ThS displ: amyloid beta fibril binding by ThS displacement; 60 compounds, 50% hits; Abeta1-42 fibrillization, thioflavin S fluorescence, overnight 37 C; shares compounds with Tau filament bind; Potency, µM; calls by dose curve
An asterisk follows results filed as active; i = inactive; ? = inconclusive; . = no result given; [ ] = dose if it differs, or a comment. Unless noted, calls follow the shape of the dose curve; as a rule, active = well fitted curve in the direction sought with a large enough effect; inconclusive = small, poorly fitted or top-dose-only effect, or another doubt; inactive = no such curve, though single readings can be large; an effect the other way counts as inactive or inconclusive.

SMILES | HEK293 cAMP ctrl | ERK AVP block | TSHR ag | Bst PK mod | Luciferase inh | Tau filament bind | others
CCOC(=O)c1ccc(NCc2nc3ccccc3[nH]2)cc1 | 22% | ? | -1% | . | 16µM* | -4%
CCCN(CCC)S(=O)(=O)c1cc(Br)cc2c1N(C(=O)CC)CC2 | 25µM* | -14% | ? | >57 | 0% | 23%
CN(C)c1ccc(N/C=C/C(=O)c2ccc(F)cc2)cc1 | -6% | -25% | -11% | ? | 0.63µM* | 3.2µM* | tau ThS displ=1.1µM*;aSyn ThS displ=6.2µM*;Abeta ThS displ=3.4µM*
COc1cccc2c1C(=O)c1c(O)c3c(c(O)c1C2=O)C[C@@](O)(C(=O)CO)C[C@H]3O[C@H]1C[C@@H](N)[C@H](O)[C@@H](C)O1.[W] | 0%[11.4 µM] | -10%[11.5 µM] | 0%[11.4 µM] | . | -2%[11.4 µM] | -26%[11.4 µM] | tau ThS displ=4.2µM*;aSyn ThS displ=7.1µM*;Abeta ThS displ=2.8µM*
Oc1[nH]c2ccccc2c1/C=N/c1nccs1 | -1% | -19% | -5% | ? | 25µM* | 13µM*
N=c1c(C(=O)NCc2ccc3c(c2)OCO3)cc2c(=O)n3ccccc3nc2n1Cc1cccnc1 | -81% | ? | ? | >57 | 2% | ? | tau ThS displ=?;aSyn ThS displ=7.4µM*;Abeta ThS displ=10µM*
COCC(=O)N1CCC[C@@]2(CCN(Cc3ccc(C#N)cc3)C2)C1 | 10% | -7% | 16% | . | 1%[11.4 µM] | 8%
COc1ccccc1N1CSC2=C(C#N)C(c3ccc(SC)cc3)CC(=O)N2C1 (stereo not given) | 2% | 5% | -2% | . | -24% | 25µM*
CC(C)c1cc(Nc2cccc(O)c2)cc(C(C)C)c1O | -5% | 32µM* | 11% | . | -5% | 7.9µM* | tau ThS displ=4.9µM*;aSyn ThS displ=3.6µM*;Abeta ThS displ=3.5µM*
CCn1c(C(=O)N2CCC(C(=O)NCc3cccs3)CC2)cc2sccc21 | ? | -10% | ? | . | -1% | 3%
Cn1c(=Nc2ccc(N3CCOCC3)cc2)ccc2ccccc21 | -9% | 14% | -3% | >57 | -1% | 2µM* | tau ThS displ=?;aSyn ThS displ=i;Abeta ThS displ=i
COc1cccc(-c2nn3c(-c4cccc(C)c4)nnc3s2)c1 | ? | 0% | ? | . | -2% | 253%
COc1ccc(CN(C(=O)CN2C(=O)C(C)Oc3ccccc32)C2CCCC2)c(OC)c1 (stereo not given) | 25µM* | -18% | ? | >57 | 6% | 8%
O=C(COc1ccccc1O)Nc1ccccc1Cl | -3% | 21% | . | . | -21% | -41% | tau ThS displ=i;aSyn ThS displ=i;Abeta ThS displ=i
O=C(Nc1ccc(-n2nncc2-c2ccco2)cc1)c1ccc(F)cc1 | 12% | -27% | 6% | >57 | 3% | -28%
CNc1ccnc(-c2ccccc2C(F)(F)F)n1 | -1% | 20% | 7% | . | 0%[2.29 µM] | -6%
Cc1ccc(-n2ncc3c(N4CCN(c5ccccc5)CC4)ncnc32)c(C)c1 | . | . | . | >26 | -1%[25.5 µM] | .
O=C(Nc1ccc(N2CCOCC2)cc1)Nc1ccc2nc(-c3ccco3)c(-c3ccco3)nc2c1 | -29% | -23% | -51% | >57 | -2% | 0.79µM* | tau ThS displ=1.2µM*;aSyn ThS displ=1.9µM*;Abeta ThS displ=1.2µM*
CCC(C)COC(=O)c1ccc(C(=O)O)cc1 (stereo not given) | 2% | 24% | -2% | >57 | 4% | -45% | tau ThS displ=i;aSyn ThS displ=i;Abeta ThS displ=i
OC(COc1ccc2cc(Br)ccc2c1)CN1CCN(c2ccccn2)CC1 (stereo not given) | 18% | 25µM* | 12% | >57 | 0% | 12%
CCNc1ncc2ncc(=O)n(Cc3cccs3)c2n1 | ? | -30% | ? | . | 0%[11.4 µM] | -16%
CCC(C)(C)C | 0% | 26% | ? | . | . | -6%
CCC(=O)O[C@@]1(C(=O)CCl)[C@@H](C)C[C@@H]2[C@H]3CCC4=CC(=O)C=C[C@@]4(C)[C@]3(F)[C@@H](O)C[C@@]21C | 1%[25.6 µM] | -4%[25.7 µM] | -18%[25.6 µM] | . | -4%[25.5 µM] | 2%[25.6 µM]
O=c1cnnc(SCCc2ccccc2)[nH]1 | 32µM* | ? | ? | >57 | ? | 7.9µM*
Oc1ccccc1C1Nc2cccc3cccc(c23)N1 | -25% | 9% | -35% | 3.6* | -10% | 3.2µM* | tau ThS displ=3.3µM*;aSyn ThS displ=8µM*;Abeta ThS displ=3.8µM*
SMILES | HEK293 cAMP ctrl | ERK AVP block | TSHR ag | Bst PK mod | Luciferase inh | Tau filament bind | others
CO[C@H]1COC(=O)[C@@H](C)COC(=O)[C@@H](Cc2ccccc2)NC(=O)C/C=C\[C@H]1C | 0%[11.4 µM] | 9%[11.5 µM] | 4%[11.4 µM] | . | -1%[11.4 µM] | .
c1ccc(-c2noc(-c3ccc4c(c3)OCO4)n2)nc1 | 10% | -15% | 10% | 0.86* | 0.79µM* | 10%
Cc1ccc2nc(NC(=O)C3CCCN(S(=O)(=O)c4cccc5nonc45)C3)sc2c1 (stereo not given) | -16% | 8% | -9% | >57 | -2% | ? | tau ThS displ=i;aSyn ThS displ=?;Abeta ThS displ=i
CCOc1ccc(CNc2ccc(N3CCCC3)cc2)cc1 | -1% | ? | 10% | >57 | -3% | 5µM* | tau ThS displ=i;aSyn ThS displ=?;Abeta ThS displ=4.3µM*
CCOc1ccc(C(C)=O)cc1N1C(=O)C2C3C=CC(C3)C2C1=O (stereo not given) | 21% | 15% | -5% | >57 | 2% | -30% | tau ThS displ=i;aSyn ThS displ=i;Abeta ThS displ=i
O=C1[C@@H]2[C@H]3[C@H](O)[C@H](O)C/C(=N/OC[C@@H](O)COCc4ccco4)[C@@H]3CC[C@H]2C(=O)N1c1ccc(F)cc1F | -2%[11.4 µM] | -17%[11.5 µM] | . | . | -5%[11.4 µM] | .
COc1ccc2[nH]cc(CCNc3cc(-c4ccc5c(c4)OCO5)ncn3)c2c1 | 4% | ? | 12% | . | -2%[2.29 µM] | ?
COc1ccccc1OCC(=O)N(Cc1nc(-c2ccc(Cl)cc2)no1)C(C)C | ? | ? | ? | . | 1% | 208%
CCCCCCOC(=O)C(C#N)c1nc2ccccc2nc1N1CCN(C)CC1 (stereo not given) | -39% | -10% | ? | >57 | 2% | 1µM* | tau ThS displ=2.8µM*;aSyn ThS displ=1.8µM*;Abeta ThS displ=0.79µM*
Cc1cc(NC(=O)CSc2nnc(COc3ccccc3)n2Cc2ccco2)no1 | -8% | -18% | -3% | >57 | 5% | 2%
CC(=O)c1ccc2c(c1)Nc1ccccc1S2 | -17% | 22% | -12%[11.4 µM] | >57 | -3% | 2µM* | tau ThS displ=7.7µM*;aSyn ThS displ=6µM*;Abeta ThS displ=9µM*
O=c1cc(-c2ccccc2)oc2cccc(O)c12 | . | -9% | . | . | . | .
Cc1ccc(C)c2[nH]c(=O)c(CN(Cc3ccco3)C(=O)Nc3ccccc3)cc12 | 20µM* | ? | ? | >57 | -3% | 37%
COC(=O)c1ccc(C)cc1 | -5% | 20% | -3% | . | . | 2%
CCSc1nc(N)c2c3c(sc2n1)CCC3 | . | . | . | >26 | -16%[25.5 µM] | .
